Data as given in PubChem BioAssay (Tox21).
Values without a mark were called inactive. Records with an inconclusive call do not appear. Where a call stands in place of a potency, no number is given. The source made the active and inactive calls. The call rests on the fitted dose curve.

Experiments:
[1] = target: Acetylcholinesterase (Homo sapiens) (UniProt P22303); assay: Acetylcholinesterase (AChE) small molecule antagonists: colormetric cell-based qHTS assay (AID 1347395); further: nearly all actives have a fitted effect of over 30% in size; further: potency means the concentration at half of the fitted maximal effect
Sequence of Acetylcholinesterase (Homo sapiens) (P22303 whole entry, looked up): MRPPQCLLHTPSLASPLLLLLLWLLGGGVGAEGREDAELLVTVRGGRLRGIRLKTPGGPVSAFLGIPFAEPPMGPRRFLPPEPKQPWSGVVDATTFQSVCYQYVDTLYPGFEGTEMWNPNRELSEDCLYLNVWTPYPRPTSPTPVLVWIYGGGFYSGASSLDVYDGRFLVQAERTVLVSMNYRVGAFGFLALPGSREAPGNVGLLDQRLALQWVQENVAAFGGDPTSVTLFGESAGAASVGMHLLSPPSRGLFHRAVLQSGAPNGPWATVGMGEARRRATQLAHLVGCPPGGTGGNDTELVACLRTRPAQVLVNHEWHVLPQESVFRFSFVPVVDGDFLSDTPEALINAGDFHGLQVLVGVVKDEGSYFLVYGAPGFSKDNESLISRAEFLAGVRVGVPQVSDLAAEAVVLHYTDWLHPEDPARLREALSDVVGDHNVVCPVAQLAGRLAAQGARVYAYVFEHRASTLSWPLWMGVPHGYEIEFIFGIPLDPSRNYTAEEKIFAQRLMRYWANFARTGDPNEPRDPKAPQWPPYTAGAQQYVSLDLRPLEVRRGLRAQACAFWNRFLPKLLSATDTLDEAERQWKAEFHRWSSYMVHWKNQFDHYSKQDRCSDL
Procedure, shortened: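 SH-SY5Y cells; cpd 30 min 37 C; + DTNB/acetylthiocholine, 90 min 37 C; colorimetric thiocholine read; qHTS.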

[2] = target: Acetylcholinesterase (Homo sapiens) (UniProt P22303); assay: Acetylcholinesterase (AChE) small molecule antagonists: enzyme-based qHTS assay (AID 1347397); conditions: Potency: AChE enzyme activity inhibition; outcome: AChE enzyme activity inhibition; further: nearly all actives have a fitted effect of over 55% in size
Procedure, shortened: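 Colorimetric DTNB readout of acetylthiocholine hydrolysis, 10 min at room temperature, after 30 min room-temperature exposure of 50 mU/mL recombinant human enzyme to compound; DMSO vehicle control.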

[3] = target: Acetylcholinesterase (Homo sapiens) (UniProt P22303); assay: Acetylcholinesterase (AChE) small molecule antagonists: fluorescence cell-based qHTS assay (AID 1347398); conditions: Potency: AChE activity; outcome: AChE activity; further: nearly all actives have a fitted effect of over 50% in size; further: potency means the concentration at half of the fitted maximal effect
Procedure, shortened: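 Cellular AChE activity read as thiocholine from acetylthiocholine hydrolysis, detected by Thiolite Green fluorescence at 490/520 nm after 40 min at room temperature. Compounds were pre-incubated 30 min at 37 C on adherent SH-SY5Y cells.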

[4] = target: Acetylcholinesterase (Homo sapiens) (UniProt P22303); assay: Acetylcholinesterase (AChE) small molecule antagonists: enzyme-based qHTS assay with human liver microsomes (AID 1347399); conditions: Potency: qHTS inhibition; outcome: qHTS inhibition; further: nearly all actives have a fitted effect of over 60% in size
Procedure, shortened: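 Recombinant human AChE (50 mU/mL in the enzyme mix) and human liver microsomes (0.25 mg/mL final) were preincubated with compound and NADPH (0.25 mg/mL final) for 30 min at 37 C. Acetylthiocholine/DTNB was then added; thiocholine was read colorimetrically after 10 min at room temperature.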

SMILES | Potency [1] | Potency [2] | Potency [3] | Potency [4] | activity, negative = inhibition [1] | activity change, negative = inhibition [2] | activity change, negative = inhibition [3] | activity change, negative = inhibition [4]
O=S(=O)(O)c1cccc2c(S(=O)(=O)O)cccc12 | inactive | inactive | inactive | inactive |  |  |  | 
c1cnccn1 | inactive | inactive | inactive | inactive |  |  |  | 
Cc1c(Cl)c(=O)oc2cc(O)ccc12 | 35.6 µM (active) | inactive | 71 µM (active) | inactive |  |  |  | 
CC12CCC(CC1=O)C2(C)C (stereo not given) | inactive | inactive | inactive | inactive |  |  |  | 
Oc1ccc2ccccc2c1N=Nc1ccccc1 | inactive | inactive | inactive | inactive |  |  |  | 
CC(=O)OC(C)(C)C | inactive | inactive | inactive | inactive |  |  |  | 
O=C1c2cccc3c2[C@H](CCC3)CN1[C@@H]1CN2CCC1CC2 | inactive | inactive | inactive | inactive |  |  |  | 
C#CC(O)CCC (stereo not given) | inactive | inactive | inactive | inactive |  |  |  | 
N#C[C@@H]1C[C@@H]2C[C@@H]2N1C(=O)[C@@H](N)C12CC3CC(CC(O)(C3)C1)C2 | inactive | inactive | inactive | inactive |  |  |  | 
CC(C)[C@@H]1CC[C@@H](C)C[C@H]1O | inactive | inactive | inactive | inactive |  |  |  | 
CC1(C)C(O)C(C)(C)C1O (stereo not given) | inactive | inactive | inactive | inactive |  |  |  | 
CCCCCCO | inactive | inactive | inactive | inactive |  |  |  | 
CC(=O)OCc1ccc2c(c1)OCO2 | inactive | inactive | inactive | inactive |  |  |  | 
CCCCCCCCS(=O)C(C)Cc1ccc2c(c1)OCO2 (stereo not given) | inactive | inactive | inactive | inactive |  |  |  | 
Cc1ccc(-c2cc(C(F)(F)F)nn2-c2ccc(S(N)(=O)=O)cc2)cc1 | inactive | inactive | inactive | inactive |  |  |  | 
Cc1[nH]c(C)c(Cl)c(=O)c1Cl |  |  |  |  | 1.65% [at 23.6 µM] | -0.693% [at 23.6 µM] | -0.55% [at 23.8 µM] | -0.336% [at 23.6 µM]
COC(=O)Nc1nc2ccc(C(=O)C3CC3)cc2[nH]1 | inactive | inactive | inactive | inactive |  |  |  | 
CCCOCC(C)O (stereo not given) | inactive | inactive | inactive | inactive |  |  |  | 
CCCc1c(OCCCCc2nn[nH]n2)ccc(C(C)=O)c1O | inactive | inactive | inactive | inactive |  |  |  | 
COCC(C)N (stereo not given) | inactive | inactive | inactive | inactive |  |  |  | 

SMILES | Potency [1] | Potency [2] | Potency [3] | Potency [4] | activity, negative = inhibition [1] | activity change, negative = inhibition [2] | activity change, negative = inhibition [3] | activity change, negative = inhibition [4]
CCCCCC/C=C/CCCCCCCC(=O)O | inactive | inactive | inactive | inactive |  |  |  | 
CNC(=O)NC | inactive | inactive | inactive | inactive |  |  |  | 
C[Si](C)O[Si](C)(C)O[Si](C)(C)O[Si](C)C | inactive | inactive | inactive | inactive |  |  |  | 
C=C(C)C(=O)OCC(C)C | inactive | inactive | inactive | inactive |  |  |  | 
COc1cc(CCC(C)=O)ccc1O | inactive | inactive | inactive | inactive |  |  |  | 
CN1CCC[C@@H]1Cc1c[nH]c2ccc(CCS(=O)(=O)c3ccccc3)cc12 | inactive | inactive | inactive | inactive |  |  |  | 
CN(Cc1cnc2nc(N)nc(N)c2n1)c1ccc(C(=O)N[C@@H](CCC(=O)O)C(=O)O)cc1 | inactive | inactive | inactive | inactive |  |  |  | 
CCC(=O)OCc1ccccc1 | inactive | inactive | inactive | inactive |  |  |  | 
CC(C)(CO)[N+](=O)[O-] | inactive | inactive | inactive | inactive |  |  |  | 
O=Cc1ccc(Cl)cc1 | inactive | inactive | inactive | inactive |  |  |  | 
NC(CCC(=O)O)C(=O)O (stereo not given) | inactive | inactive | inactive | inactive |  |  |  | 
CCC1CO1 (stereo not given) | inactive | inactive | inactive | inactive |  |  |  | 
CCCCC(CC)COS(=O)(=O)O (stereo not given) | inactive | inactive | inactive | inactive |  |  |  | 
CCO[Si](CCCNC(N)=O)(OCC)OCC | inactive | inactive | inactive | inactive |  |  |  | 
c1cc(CCCc2ccncc2)ccn1 | inactive | inactive | inactive | inactive |  |  |  | 
CC(CN(C)C)C(C)(O)Cc1ccc(Cl)cc1 (stereo not given) | inactive | inactive | inactive | inactive |  |  |  | 
O=P(c1ccccc1)(c1ccccc1)c1ccccc1 | inactive | inactive | inactive | inactive |  |  |  | 
OCC1CC2CC1C1CCC(CO)C21 (stereo not given) | inactive | inactive | inactive | inactive |  |  |  | 
c1ccc(CCNc2nc(-c3ccccc3)cs2)cc1 | inactive | inactive | inactive | inactive |  |  |  | 
O=S(=O)(O)c1cccc2ccccc12 | inactive | inactive | inactive | inactive |  |  |  | 

SMILES | Potency [1] | Potency [2] | Potency [3] | Potency [4] | activity, negative = inhibition [1] | activity change, negative = inhibition [2] | activity change, negative = inhibition [3] | activity change, negative = inhibition [4]
CCCCOc1cc(C(=O)NCCN(CC)CC)c2ccccc2n1 | inactive | inactive | inactive | inactive |  |  |  | 
CC(C)CC(=O)O | inactive | inactive | inactive | inactive |  |  |  | 
CC(=O)OCC(=O)[C@@]1(O)[C@H](C)C[C@H]2[C@@H]3CCC4=CC(=O)C=C[C@]4(C)[C@@]3(F)[C@@H](O)C[C@@]21C | inactive | inactive | inactive | inactive |  |  |  | 
Cc1cc(C)c(C)c(C)c1 | inactive | inactive | inactive | inactive |  |  |  | 
CC1(C)[C@@H](O[C@H]2O[C@H](C(=O)O)[C@@H](O)[C@H](O)[C@H]2O[C@@H]2O[C@H](C(=O)O)[C@@H](O)[C@H](O)[C@H]2O)CC[C@]2(C)[C@H]3C(=O)C=C4[C@@H]5C[C@@](C)(C(=O)O)CC[C@]5(C)CC[C@@]4(C)[C@]3(C)CC[C@@H]12 | inactive | inactive | inactive | inactive |  |  |  | 
CC(C)OC(=O)C(C)(C)Oc1ccc(C(=O)c2ccc(Cl)cc2)cc1 | inactive | inactive | inactive | inactive |  |  |  | 
CCSC(=O)N(CC(C)C)CC(C)C | inactive | inactive | inactive | inactive |  |  |  | 
O=[N+]([O-])c1ccc2nc[nH]c2c1 | inactive | inactive | inactive | inactive |  |  |  | 
COC(=O)c1ccc2cc(C(=O)OC)ccc2c1 |  |  |  |  | 3.17% [at 23.6 µM] | -0.273% [at 23.6 µM] | -7.2% [at 23.8 µM] | -4.52% [at 23.6 µM]
CCC(C)(C)OC | inactive | inactive | inactive | inactive |  |  |  | 
CN(C(=O)CN(CCO)CC(=O)N(C)C(C)(C)Cc1ccccc1)C(C)(C)Cc1ccccc1 | inactive | inactive | inactive | inactive |  |  |  | 
CS(=O)(=O)OCCCCOS(C)(=O)=O | inactive | inactive | inactive | inactive |  |  |  | 
Cc1cc(O)c(C)c(C)c1O | inactive | inactive | inactive | inactive |  |  |  | 
CCCCCCCCCC(=O)O | inactive | inactive | inactive | inactive |  |  |  | 
CCC(CO)CO | inactive | inactive | inactive | inactive |  |  |  | 
Nc1ncn([C@H]2C[C@H](O)[C@@H](CO)O2)c(=O)n1 | inactive | inactive | inactive | inactive |  |  |  | 
CCN[C@H]1CN(CCCOC)S(=O)(=O)c2sc(S(N)(=O)=O)cc21 | inactive | inactive | inactive | inactive |  |  |  | 
COC(=O)Cc1cccc2ccccc12 | inactive | inactive | inactive | inactive |  |  |  | 
Cc1ccc(S(=O)(=O)NC(=O)NC2CCCC2)cc1 | inactive | inactive | inactive | inactive |  |  |  | 
CC(N)C12CC3CC(CC(C3)C1)C2 (stereo not given) | inactive | inactive | inactive | inactive |  |  |  | 
